This passage reports binding signal results from paper PMC11006913.

Assay in all cases: PBM; 200 nM protein, PBS
Details in all cases: dsDNA, one strand shown

In test [1] the target is HOXA4 (Homo sapiens, UniProt Q00056 201-287, W262R).
The target of test [2] is HOXA4 (Homo sapiens, UniProt Q00056 201-287).
Test [3] deals with HOXA4 (Homo sapiens, UniProt Q00056 201-287, W262F).
Test [4] concerns the target HOXC9 (Homo sapiens, UniProt P31274 178-260, K195R).
Test [5] deals with HOXC10 (Homo sapiens, UniProt Q9NYD6 254-340).
Chain of HOXC10 (Homo sapiens, UniProt Q9NYD6 254-340) (Q9NYD6 254-340): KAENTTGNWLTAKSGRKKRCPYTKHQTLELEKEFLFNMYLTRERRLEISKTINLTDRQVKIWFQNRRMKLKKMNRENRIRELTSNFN
The target of test [6] is HOXC9 (Homo sapiens, UniProt P31274 178-260).
Chain of HOXC9 (Homo sapiens, UniProt P31274 178-260) (P31274 178-260): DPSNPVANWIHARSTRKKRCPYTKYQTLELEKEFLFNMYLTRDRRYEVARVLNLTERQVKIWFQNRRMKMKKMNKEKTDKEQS
Test [7] addresses HOXC9 (Homo sapiens, UniProt P31274 178-260, R193K).
Test [8] deals with HOXC10 (Homo sapiens, UniProt Q9NYD6 254-340, K271E).
Chain of HOXC10 (Homo sapiens, UniProt Q9NYD6 254-340, K271E) (Q9NYD6 254-340 K271E): as the sequence (Q9NYD6 254-340) above, with K18E counted along it
Test [9] has as its target HOXC9 (Homo sapiens, UniProt P31274 178-260, R222W).
In test [10] the target is ALX4 (Homo sapiens, UniProt Q9H161 200-286).
Chain of ALX4 (Homo sapiens, UniProt Q9H161 200-286) (Q9H161 200-286): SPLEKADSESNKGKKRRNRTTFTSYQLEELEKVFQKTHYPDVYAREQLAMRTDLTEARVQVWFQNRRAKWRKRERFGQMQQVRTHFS
For test [11], the target named is ALX4 (Homo sapiens, UniProt Q9H161 200-286, Q225E).
Chain of ALX4 (Homo sapiens, UniProt Q9H161 200-286, Q225E) (Q9H161 200-286 Q225E): as the sequence (Q9H161 200-286) above, with Q26E counted along it
In test [12] the target is MSX2 (Homo sapiens, UniProt P35548 130-214, R199I).
Chain of MSX2 (Homo sapiens, UniProt P35548 130-214, R199I) (P35548 130-214 R199I): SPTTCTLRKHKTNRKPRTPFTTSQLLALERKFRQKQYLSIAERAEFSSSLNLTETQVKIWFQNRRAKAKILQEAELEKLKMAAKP
Test [13] deals with MSX2 (Homo sapiens, UniProt P35548 130-214).
Chain of MSX2 (Homo sapiens, UniProt P35548 130-214) (P35548 130-214): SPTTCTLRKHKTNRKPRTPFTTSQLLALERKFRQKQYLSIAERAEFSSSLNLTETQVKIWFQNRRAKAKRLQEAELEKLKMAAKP
For test [14], the target named is MSX2 (Homo sapiens, UniProt P35548 130-214, F161Y).
Chain of MSX2 (Homo sapiens, UniProt P35548 130-214, F161Y) (P35548 130-214 F161Y): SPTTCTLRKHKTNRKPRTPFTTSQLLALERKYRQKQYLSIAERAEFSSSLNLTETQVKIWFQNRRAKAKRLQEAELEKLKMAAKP
The target in test [15] is VAX1 (Homo sapiens, UniProt Q5SQQ9 86-172).
Chain of VAX1 (Homo sapiens, UniProt Q5SQQ9 86-172) (Q5SQQ9 86-172): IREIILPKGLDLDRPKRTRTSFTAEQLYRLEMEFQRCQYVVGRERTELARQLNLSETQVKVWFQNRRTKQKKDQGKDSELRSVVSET
In test [16] the target is VAX1 (Homo sapiens, UniProt Q5SQQ9 86-172, T142I).
Chain of VAX1 (Homo sapiens, UniProt Q5SQQ9 86-172, T142I) (Q5SQQ9 86-172 T142I): as the sequence (Q5SQQ9 86-172) above, with T57I counted along it
The target in test [17] is VAX1 (Homo sapiens, UniProt Q5SQQ9 86-172, K157R).
Chain of VAX1 (Homo sapiens, UniProt Q5SQQ9 86-172, K157R) (Q5SQQ9 86-172 K157R): as the sequence (Q5SQQ9 86-172) above, with K72R counted along it
Test [18] deals with HOXA7 (Homo sapiens, UniProt P31268 116-202).
Chain of HOXA7 (Homo sapiens, UniProt P31268 116-202) (P31268 116-202): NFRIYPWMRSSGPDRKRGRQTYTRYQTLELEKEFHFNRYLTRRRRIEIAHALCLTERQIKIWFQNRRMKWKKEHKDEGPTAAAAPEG
Test [19] deals with ALX3 (Homo sapiens, UniProt O95076 139-225, N203Q).
Chain of ALX3 (Homo sapiens, UniProt O95076 139-225, N203Q) (O95076 139-225 N203Q): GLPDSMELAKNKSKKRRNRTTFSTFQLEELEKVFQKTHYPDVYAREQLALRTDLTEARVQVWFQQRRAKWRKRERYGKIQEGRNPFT
Test [20] concerns the target ALX3 (Homo sapiens, UniProt O95076 139-225).
Test [21] deals with ALX3 (Homo sapiens, UniProt O95076 139-225, L168Q).
Chain of ALX3 (Homo sapiens, UniProt O95076 139-225, L168Q) (O95076 139-225 L168Q): as the sequence (O95076 139-225 N203Q) above, with L30Q, Q65N counted along it
Test [22] deals with ALX3 (Homo sapiens, UniProt O95076 139-225, L168V).
Chain of ALX3 (Homo sapiens, UniProt O95076 139-225, L168V) (O95076 139-225 L168V): as the sequence (O95076 139-225 N203Q) above, with L30V, Q65N counted along it
The target in test [23] is HOXA7 (Homo sapiens, UniProt P31268 116-202, W177C).
Chain of HOXA7 (Homo sapiens, UniProt P31268 116-202, W177C) (P31268 116-202 W177C): as the sequence (P31268 116-202) above, with W62C counted along it
Test [24] addresses ALX3 (Homo sapiens, UniProt O95076 139-225, N203S).
The target in test [25] is PRRX1 (Homo sapiens, UniProt P54821 80-166, F113S).
Chain of PRRX1 (Homo sapiens, UniProt P54821 80-166, F113S) (P54821 80-166 F113S): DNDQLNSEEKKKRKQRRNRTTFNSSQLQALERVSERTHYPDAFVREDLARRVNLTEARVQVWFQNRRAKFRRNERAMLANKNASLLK
Test [26] has as its target PRRX1 (Homo sapiens, UniProt P54821 80-166).
Another test deals with HOXB6 (Homo sapiens, UniProt P17509 132-218).
Chain of HOXB6 (P17509 132-218): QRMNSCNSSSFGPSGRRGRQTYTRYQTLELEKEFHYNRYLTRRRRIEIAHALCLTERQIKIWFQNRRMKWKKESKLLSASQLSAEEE
For test [27], the target named is ALX1 (Homo sapiens, UniProt Q15699 118-204, L144V).
Chain of ALX1 (Homo sapiens, UniProt Q15699 118-204, L144V) (Q15699 118-204 L144V): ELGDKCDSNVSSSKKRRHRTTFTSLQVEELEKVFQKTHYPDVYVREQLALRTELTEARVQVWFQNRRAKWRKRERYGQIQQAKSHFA
Test [28] concerns the target ALX1 (Homo sapiens, UniProt Q15699 118-204, L144R).
Test [29] has as its target ALX1 (Homo sapiens, UniProt Q15699 118-204).

Chain of HOXC9 (Homo sapiens, UniProt P31274 178-260, R222W) (P31274 178-260 R222W): as the sequence (P31274 178-260) above, with R45W counted along it
Chain of HOXA4 (Homo sapiens, UniProt Q00056 201-287) (Q00056 201-287): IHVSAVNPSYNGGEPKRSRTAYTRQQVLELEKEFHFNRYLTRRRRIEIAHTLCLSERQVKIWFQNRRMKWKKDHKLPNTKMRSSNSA
Chain of HOXC9 (Homo sapiens, UniProt P31274 178-260, R193K) (P31274 178-260 R193K): as the sequence (P31274 178-260) above, with R16K counted along it
Chain of HOXA4 (Homo sapiens, UniProt Q00056 201-287, W262F) (Q00056 201-287 W262F): as the sequence (Q00056 201-287) above, with W62F counted along it
Chain of HOXA4 (Homo sapiens, UniProt Q00056 201-287, W262R) (Q00056 201-287 W262R): as the sequence (Q00056 201-287) above, with W62R counted along it
Chain of HOXC9 (Homo sapiens, UniProt P31274 178-260, K195R) (P31274 178-260 K195R): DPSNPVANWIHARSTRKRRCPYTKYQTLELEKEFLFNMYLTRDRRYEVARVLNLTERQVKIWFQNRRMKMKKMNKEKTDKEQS
Chain of PRRX1 (Homo sapiens, UniProt P54821 80-166) (P54821 80-166): as the sequence (P54821 80-166 F113S) above, with S34F counted along it
Chain of ALX3 (Homo sapiens, UniProt O95076 139-225) (O95076 139-225): as the sequence (O95076 139-225 N203Q) above, with Q65N counted along it
Chain of ALX1 (Homo sapiens, UniProt Q15699 118-204) (Q15699 118-204): as the sequence (Q15699 118-204 L144V) above, with V27L counted along it
Chain of ALX3 (Homo sapiens, UniProt O95076 139-225, N203S) (O95076 139-225 N203S): as the sequence (O95076 139-225 N203Q) above, with Q65S counted along it
Chain of ALX1 (Homo sapiens, UniProt Q15699 118-204, L144R) (Q15699 118-204 L144R): as the sequence (Q15699 118-204 L144V) above, with V27R counted along it

For the sequence AATAGGTG, the binding signal with HOXA4 [1] is 10.3 upbm affinity estimate (log intensity, higher = more binding, comparable within an allelic series); in the test with HOXA4 [2], 11.3 upbm affinity estimate (log intensity, higher = more binding, comparable within an allelic series); with HOXA4 [3] it was 10.3 upbm affinity estimate (log intensity, higher = more binding, comparable within an allelic series).

In the case of ATGACAGC, the binding signal was 10.2 upbm affinity estimate (log intensity, higher = more binding, comparable within an allelic series) in the test with HOXA4 [1]; 11.3 upbm affinity estimate (log intensity, higher = more binding, comparable within an allelic series) with HOXA4 [2]; 10.5 upbm affinity estimate (log intensity, higher = more binding, comparable within an allelic series) with HOXA4 [3].

Regarding AATTGTTC, the binding signal with HOXA4 [1] was 10.4 upbm affinity estimate (log intensity, higher = more binding, comparable within an allelic series); with HOXA4 [2] it was 11.9 upbm affinity estimate (log intensity, higher = more binding, comparable within an allelic series).

On to GACCTCGC, for which the binding signal was 9.59 upbm affinity estimate (log intensity, higher = more binding, comparable within an allelic series) with HOXC9 [4]; 10 upbm affinity estimate (log intensity, higher = more binding, comparable within an allelic series) in the test with HOXC10 [5]; 9.54 upbm affinity estimate (log intensity, higher = more binding, comparable within an allelic series) with HOXC9 [6]; 9.57 upbm affinity estimate (log intensity, higher = more binding, comparable within an allelic series) with HOXC9 [7]; 9.99 upbm affinity estimate (log intensity, higher = more binding, comparable within an allelic series) with HOXC10 [8]; 9.76 upbm affinity estimate (log intensity, higher = more binding, comparable within an allelic series) with HOXC9 [9].

Turning to CGCGGTGC, the binding signal with HOXC9 [4] is 9.77 upbm affinity estimate (log intensity, higher = more binding, comparable within an allelic series); in the test with ALX4 [10], 8.05 upbm affinity estimate (log intensity, higher = more binding, comparable within an allelic series); with ALX4 [11], 8.13 upbm affinity estimate (log intensity, higher = more binding, comparable within an allelic series); with HOXC9 [6], 9.77 upbm affinity estimate (log intensity, higher = more binding, comparable within an allelic series); with MSX2 [12] it was 9.6 upbm affinity estimate (log intensity, higher = more binding, comparable within an allelic series); in the test with HOXC9 [7], 9.76 upbm affinity estimate (log intensity, higher = more binding, comparable within an allelic series). Also, the binding signal was 9.52 upbm affinity estimate (log intensity, higher = more binding, comparable within an allelic series) with MSX2 [13]; 9.74 upbm affinity estimate (log intensity, higher = more binding, comparable within an allelic series) in the test with HOXC9 [9]; 9.68 upbm affinity estimate (log intensity, higher = more binding, comparable within an allelic series) with MSX2 [14].

Consider AATCACTG, for which the binding signal in the test with HOXA4 [1] was 10.3 upbm affinity estimate (log intensity, higher = more binding, comparable within an allelic series); in the test with HOXA4 [2], 11.3 upbm affinity estimate (log intensity, higher = more binding, comparable within an allelic series); with VAX1 [15] it was 9.43 upbm affinity estimate (log intensity, higher = more binding, comparable within an allelic series); in the test with VAX1 [16] it was 9.21 upbm affinity estimate (log intensity, higher = more binding, comparable within an allelic series); in the test with VAX1 [17], 9.33 upbm affinity estimate (log intensity, higher = more binding, comparable within an allelic series).

Turning to AGCAGCCC, the binding signal was 9.76 upbm affinity estimate (log intensity, higher = more binding, comparable within an allelic series) with HOXC9 [4]; 8.64 upbm affinity estimate (log intensity, higher = more binding, comparable within an allelic series) with HOXA7 [18]; 9.83 upbm affinity estimate (log intensity, higher = more binding, comparable within an allelic series) in the test with HOXC9 [6]; 7.76 upbm affinity estimate (log intensity, higher = more binding, comparable within an allelic series) with ALX3 [19]; 9.78 upbm affinity estimate (log intensity, higher = more binding, comparable within an allelic series) with HOXC9 [7]; 7.62 upbm affinity estimate (log intensity, higher = more binding, comparable within an allelic series) with ALX3 [20]. Moreover, the binding signal with ALX3 [21] was 7.67 upbm affinity estimate (log intensity, higher = more binding, comparable within an allelic series); with HOXC9 [9] it was 9.61 upbm affinity estimate (log intensity, higher = more binding, comparable within an allelic series); with ALX3 [22] it was 7.75 upbm affinity estimate (log intensity, higher = more binding, comparable within an allelic series); with HOXA7 [23] it was 8.34 upbm affinity estimate (log intensity, higher = more binding, comparable within an allelic series); with ALX3 [24] it was 7.72 upbm affinity estimate (log intensity, higher = more binding, comparable within an allelic series).

In the case of AATCGATG, the binding signal was 10.4 upbm affinity estimate (log intensity, higher = more binding, comparable within an allelic series) with HOXA4 [1] and 11.7 upbm affinity estimate (log intensity, higher = more binding, comparable within an allelic series) in the test with HOXA4 [2].

With CCCCTCAC, the binding signal with HOXC9 [4] was 9.6 upbm affinity estimate (log intensity, higher = more binding, comparable within an allelic series); in the test with PRRX1 [25], 9.49 upbm affinity estimate (log intensity, higher = more binding, comparable within an allelic series); with HOXC9 [6], 9.72 upbm affinity estimate (log intensity, higher = more binding, comparable within an allelic series); in the test with HOXC9 [7] it was 9.5 upbm affinity estimate (log intensity, higher = more binding, comparable within an allelic series); with HOXC9 [9] it was 9.75 upbm affinity estimate (log intensity, higher = more binding, comparable within an allelic series); with PRRX1 [26], 9.53 upbm affinity estimate (log intensity, higher = more binding, comparable within an allelic series).

For the sequence CATTTGGG, the binding signal in the test with HOXA4 [1] was 10.1 upbm affinity estimate (log intensity, higher = more binding, comparable within an allelic series); with HOXA4 [2] it was 11.3 upbm affinity estimate (log intensity, higher = more binding, comparable within an allelic series); with HOXA4 [3], 10.3 upbm affinity estimate (log intensity, higher = more binding, comparable within an allelic series).

Turning to ATATAACG, the binding signal with HOXA4 [1] is 10.4 upbm affinity estimate (log intensity, higher = more binding, comparable within an allelic series); with HOXA4 [2], 11.4 upbm affinity estimate (log intensity, higher = more binding, comparable within an allelic series); with HOXB6 it was 10.7 upbm affinity estimate (log intensity, higher = more binding, comparable within an allelic series).

As for CAGACGGC, the binding signal with HOXC9 [4] is 9.46 upbm affinity estimate (log intensity, higher = more binding, comparable within an allelic series); in the test with PRRX1 [25], 9.13 upbm affinity estimate (log intensity, higher = more binding, comparable within an allelic series); with HOXC9 [6], 9.65 upbm affinity estimate (log intensity, higher = more binding, comparable within an allelic series); with ALX1 [27], 6.56 upbm affinity estimate (log intensity, higher = more binding, comparable within an allelic series); with HOXC9 [7], 9.48 upbm affinity estimate (log intensity, higher = more binding, comparable within an allelic series); in the test with ALX1 [28], 6.52 upbm affinity estimate (log intensity, higher = more binding, comparable within an allelic series). Besides, the binding signal with HOXC9 [9] was 9.64 upbm affinity estimate (log intensity, higher = more binding, comparable within an allelic series); in the test with ALX1 [29] it was 6.59 upbm affinity estimate (log intensity, higher = more binding, comparable within an allelic series); with PRRX1 [26], 9.37 upbm affinity estimate (log intensity, higher = more binding, comparable within an allelic series).
